Results filed as inconclusive are left out. The source made the active and inactive calls. How the source made its calls, unless noted: active means hit-call score of the fitted dose curve at least 0.9, where 1 is the maximum; inconclusive means response in the unintended direction; inactive means score below 0.9.
Columns and labels:
[1] = TOX21_p53_BLA_p2_viability: Viability Assessment in the Tox21 HCT-116 p53 Agonism Beta-lactamase Assay, Phase 2 (AID 2283591);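 further: compound exposure lasted 16 h at 37 °C; actives lower the ATP signal meaning cytotoxicity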
Outline: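 HCT-116 p53-bla cells (4000/well) rested 5 h at 37C, then received compounds in DMSO (217-fold dilution) for 16 h at 37C, 5% CO2. After the CCF4 read, CellTiter-Glo was added; ATP luminescence was read after 30 min at room temperature.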

[2] = molecular target: Cellular tumor antigen p53 (Homo sapiens) (UniProt P04637); assay: TOX21_p53_BLA_p2_ratio: Tox21 HCT-116 p53 Agonism Beta-lactamase Assay, Ratio, Phase 2 (AID 2283592)
Sequence of Cellular tumor antigen p53 (Homo sapiens) (P04637 whole entry, looked up): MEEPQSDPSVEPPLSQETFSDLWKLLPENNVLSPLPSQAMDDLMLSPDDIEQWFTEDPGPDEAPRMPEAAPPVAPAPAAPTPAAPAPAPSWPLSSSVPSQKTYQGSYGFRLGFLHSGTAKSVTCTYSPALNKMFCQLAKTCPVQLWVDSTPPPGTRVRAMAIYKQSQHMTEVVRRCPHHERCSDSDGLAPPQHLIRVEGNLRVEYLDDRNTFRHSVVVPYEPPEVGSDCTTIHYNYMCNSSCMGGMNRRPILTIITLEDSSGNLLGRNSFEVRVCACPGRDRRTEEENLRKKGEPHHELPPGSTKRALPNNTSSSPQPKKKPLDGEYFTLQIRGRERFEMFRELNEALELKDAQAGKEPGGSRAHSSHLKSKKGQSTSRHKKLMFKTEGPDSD
Outline: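 Human colon HCT116 cells with an inducible p53 beta-lactamase reporter are exposed to test chemicals for 16 h at 37C. Reporter induction is read as the 460/530 nm emission ratio after CCF4-AM loading, normalized to DMSO.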

[3] = TOX21_p53_BLA_p3_viability: Viability Assessment in the Tox21 HCT-116 p53 Agonism Beta-lactamase Assay, Phase 3 (AID 2283593)
Outline: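 HCT-116 cells (4000/well) rested 5 h at 37C, then got DMSO compounds by pin tool (217-fold dilution) for 16 h at 37C, 5% CO2. After the bla read, CellTiter-Glo was added and luminescence read at 30 min, room temperature.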

[4] = molecular target: Cellular tumor antigen p53 (Homo sapiens) (UniProt P04637); assay: TOX21_p53_BLA_p3_ratio: Tox21 HCT-116 p53 Agonism Beta-lactamase Assay, Ratio, Phase 3 (AID 2283596)
Outline: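 HCT116 p53-bla cells (4000/well) given compound in DMSO (217-fold dilution) after 5 h, incubated 16 h at 37C. CCF4-AM substrate 2 h at room temperature; 460/530 nm emission ratio, gain fitted against DMSO.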

[5] = TOX21_p53_BLA_p4_viability: Viability Assessment in the Tox21 HCT-116 p53 Agonism Beta-lactamase Assay, Phase 4 (AID 2283597);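 further: hits lower the luminescence signal meaning cytotoxicity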
Outline: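 Luminescent ATP readout (CellTiter-Glo, 30 min, room temperature) in the same wells as the p53 bla ratio. HCT116 cells were treated for 16 h at 37C with DMSO-dissolved compounds.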

[6] = molecular target: Cellular tumor antigen p53 (Homo sapiens) (UniProt P04637); assay: TOX21_p53_BLA_p5_ratio: Tox21 HCT-116 p53 Agonism Beta-lactamase Assay, Ratio, Phase 5 (AID 2283599)
Outline: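 HCT-116 cells carrying a p53-inducible beta-lactamase reporter were seeded at 4000 cells/well and dosed after 5 h with compound in DMSO (217-fold dilution). After 16 h at 37C, CCF4-AM substrate was added for 2 h, and the 460/530 nm emission ratio was scored as gain-of-signal versus DMSO.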

[7] = TOX21_p53_BLA_p5_viability: Viability Assessment in the Tox21 HCT-116 p53 Agonism Beta-lactamase Assay, Phase 5 (AID 2283600)
Outline: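 Seeded cells (4000/well) settle 5 h before compound addition. Plates then incubate 16 h at 37C, receive FRET substrate for 2 h, and finally CellTiter-Glo, with luminescence measured after a 30 min room-temperature incubation.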

[8] = molecular target: Cellular tumor antigen p53 (Homo sapiens) (UniProt P04637); assay: TOX21_p53_BLA_p4_ratio: Tox21 HCT-116 p53 Agonism Beta-lactamase Assay, Ratio, Phase 4 (AID 2283601)
Outline: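 HCT116 cells carrying an inducible beta-lactamase reporter were plated at 4000 cells/well, rested 5 h, then exposed to compounds in DMSO (217-fold dilution) for 16 h at 37C. CCF4-AM substrate was loaded 2 h at room temperature; 460/530 nm emission ratio scored gain-of-signal versus DMSO.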

[9] = molecular target: Thyroid hormone receptor alpha (Rattus norvegicus) + Thyroid hormone receptor beta (Rattus norvegicus) (UniProt P18113+P63059); assay: TOX21_TR_LUC_GH3_Antagonist_Followup: Tox21 GH3 Thyroid Hormone Receptor Antagonism Luciferase Follow-Up Assay (AID 2283942)
Outline: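 Rat pituitary GH3 cells with a TRα/TRβ-driven luciferase reporter, 5 h attachment, then 15 concentrations (92 uM to 5nM final) plus 1.0 nM T3 agonist, 24 h at 37C/5% CO2. ONE-Glo luminescence; signal change fitted against DMSO baseline.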

THRA (gene 7067) = THRA (gene 7067) (UniProt P10827); assay: TOX21_TRA_COA_Antagonist_Followup_ratio: Tox21 Thyroid Hormone Receptor alpha Antagonism through Coactivator Recruitment Follow-Up Assay, Ratio (AID 2283953)
Sequence of THRA (gene 7067) (P10827 whole entry, looked up, the tested form may be a part): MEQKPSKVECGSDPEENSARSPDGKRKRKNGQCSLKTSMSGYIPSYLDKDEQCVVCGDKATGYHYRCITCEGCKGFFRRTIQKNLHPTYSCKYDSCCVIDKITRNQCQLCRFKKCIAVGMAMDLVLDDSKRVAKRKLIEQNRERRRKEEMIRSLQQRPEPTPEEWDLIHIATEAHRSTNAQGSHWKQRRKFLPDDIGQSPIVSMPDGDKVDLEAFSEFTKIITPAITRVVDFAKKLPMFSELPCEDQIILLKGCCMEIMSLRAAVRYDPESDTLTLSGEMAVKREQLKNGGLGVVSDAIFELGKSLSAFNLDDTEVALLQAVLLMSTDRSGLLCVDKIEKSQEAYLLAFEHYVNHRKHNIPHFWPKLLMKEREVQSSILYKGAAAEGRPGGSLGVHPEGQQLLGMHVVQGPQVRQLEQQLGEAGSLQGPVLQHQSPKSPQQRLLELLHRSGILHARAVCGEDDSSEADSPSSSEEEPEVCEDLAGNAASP
Outline: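 520:495 nm emission ratio (excitation 340 nm) reports fluorescein-SRC-2 peptide recruitment to GST-TRα LBD by TR-FRET with Tb anti-GST antibody. Values were normalized to DMSO (0%) and T3 control wells (100%); loss of signal indicated antagonism.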

THRB (gene 7068) [10] = molecular target: THRB (gene 7068) (UniProt P10828); assay: TOX21_TRB_BLA_Antagonist_Followup_ratio: Tox21 Thyroid Hormone Receptor beta Antagonism Beta-lactamase (BLA) Follow-Up Assay, Ratio (AID 2283958)
Sequence of THRB (gene 7068) (P10828 whole entry, looked up, the tested form may be a part): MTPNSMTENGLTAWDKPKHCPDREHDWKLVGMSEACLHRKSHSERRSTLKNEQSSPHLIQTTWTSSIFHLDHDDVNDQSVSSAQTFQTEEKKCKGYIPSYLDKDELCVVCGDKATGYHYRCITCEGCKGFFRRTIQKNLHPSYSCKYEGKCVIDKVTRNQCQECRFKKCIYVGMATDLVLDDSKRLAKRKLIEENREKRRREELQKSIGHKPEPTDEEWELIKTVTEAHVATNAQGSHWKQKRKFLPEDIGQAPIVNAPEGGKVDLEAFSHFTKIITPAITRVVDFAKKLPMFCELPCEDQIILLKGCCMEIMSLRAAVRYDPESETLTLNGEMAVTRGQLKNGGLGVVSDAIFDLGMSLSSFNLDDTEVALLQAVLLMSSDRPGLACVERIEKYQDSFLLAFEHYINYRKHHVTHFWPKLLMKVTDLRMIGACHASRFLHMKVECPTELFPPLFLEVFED
Outline: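 HEK293T cells with a GAL4-TRb LBD fusion and UAS-bla reporter, 3,000 cells/well in phenol red-free DMEM with 2% charcoal-stripped FBS. Exposed 18 h at 37C to 11 concentrations in triplicate; CCF4 460:530 nm ratio after 2 h, DMSO-referenced.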

[11] = TOX21_TRB_BLA_Antagonist_Followup_viability: Viability Assessment in the Tox21 Thyroid Hormone Receptor beta Antagonism Beta-lactamase (BLA) Follow-Up Assay (AID 2283961)
Outline: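 In the same wells as the reporter read, cell health was gauged by CellTiter-Glo ATP luminescence, with signal loss indicating reduced viability. Cells had been exposed to test compounds for 18 h.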

THRB (gene 7068) [12] = molecular target: THRB (gene 7068) (UniProt P10828); assay: TOX21_TRB_COA_Antagonist_Followup_ratio: Tox21 Thyroid Hormone Receptor beta Antagonism through Coactivator Recruitment Follow-Up Assay, Ratio (AID 2283967)
Outline: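 Cell-free TR-FRET coactivator recruitment with GST-tagged TRβ LBD (5.0 nM) and fluorescein-labeled SRC-2 peptide (200 nM) detected by terbium anti-GST antibody (2 nM). The 520:495 nm emission ratio was normalized to DMSO (0%) and T3 (100%).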

[13] = molecular target: Retinoic acid receptor RXR-alpha (Homo sapiens) (UniProt P19793); assay: TOX21_TR_RXR_BLA_Antagonist_Followup_ratio: Tox21 Thyroid Hormone Receptor beta Retinoid X Receptor alpha (RXRa) Antagonism Beta-lactamase (BLA) Follow-Up Assay, Ratio (AID 2283972)
Sequence of Retinoic acid receptor RXR-alpha (Homo sapiens) (P19793 whole entry, looked up): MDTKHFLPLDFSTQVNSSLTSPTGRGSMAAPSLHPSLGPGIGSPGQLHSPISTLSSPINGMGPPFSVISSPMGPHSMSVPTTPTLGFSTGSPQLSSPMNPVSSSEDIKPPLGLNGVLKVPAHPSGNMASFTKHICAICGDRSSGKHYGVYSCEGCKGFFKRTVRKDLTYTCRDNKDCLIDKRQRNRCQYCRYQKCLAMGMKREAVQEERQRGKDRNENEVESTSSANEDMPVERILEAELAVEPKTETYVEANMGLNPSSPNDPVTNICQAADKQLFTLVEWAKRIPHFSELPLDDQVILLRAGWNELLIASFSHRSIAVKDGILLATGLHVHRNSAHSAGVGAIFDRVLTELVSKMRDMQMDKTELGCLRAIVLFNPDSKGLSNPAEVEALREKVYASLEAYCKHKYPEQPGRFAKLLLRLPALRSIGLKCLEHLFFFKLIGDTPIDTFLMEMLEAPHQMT
Outline: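 Compounds were tested in triplicate at 11 concentrations on RXRa-bla HEK293T cells for 16 h. Substrate cleavage ratio, normalized to DMSO, gave the endpoint.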

PGR (gene 5241) [14] = molecular target: PGR (gene 5241) (UniProt P06401); assay: TOX21_PR_BLA_Followup_Agonist_ratio: Tox21 HEK293 Progesterone Receptor (PR) Agonism Beta-lactamase Follow-Up Assay, Ratio (AID 2283933)
Sequence of PGR (gene 5241) (P06401 whole entry, looked up): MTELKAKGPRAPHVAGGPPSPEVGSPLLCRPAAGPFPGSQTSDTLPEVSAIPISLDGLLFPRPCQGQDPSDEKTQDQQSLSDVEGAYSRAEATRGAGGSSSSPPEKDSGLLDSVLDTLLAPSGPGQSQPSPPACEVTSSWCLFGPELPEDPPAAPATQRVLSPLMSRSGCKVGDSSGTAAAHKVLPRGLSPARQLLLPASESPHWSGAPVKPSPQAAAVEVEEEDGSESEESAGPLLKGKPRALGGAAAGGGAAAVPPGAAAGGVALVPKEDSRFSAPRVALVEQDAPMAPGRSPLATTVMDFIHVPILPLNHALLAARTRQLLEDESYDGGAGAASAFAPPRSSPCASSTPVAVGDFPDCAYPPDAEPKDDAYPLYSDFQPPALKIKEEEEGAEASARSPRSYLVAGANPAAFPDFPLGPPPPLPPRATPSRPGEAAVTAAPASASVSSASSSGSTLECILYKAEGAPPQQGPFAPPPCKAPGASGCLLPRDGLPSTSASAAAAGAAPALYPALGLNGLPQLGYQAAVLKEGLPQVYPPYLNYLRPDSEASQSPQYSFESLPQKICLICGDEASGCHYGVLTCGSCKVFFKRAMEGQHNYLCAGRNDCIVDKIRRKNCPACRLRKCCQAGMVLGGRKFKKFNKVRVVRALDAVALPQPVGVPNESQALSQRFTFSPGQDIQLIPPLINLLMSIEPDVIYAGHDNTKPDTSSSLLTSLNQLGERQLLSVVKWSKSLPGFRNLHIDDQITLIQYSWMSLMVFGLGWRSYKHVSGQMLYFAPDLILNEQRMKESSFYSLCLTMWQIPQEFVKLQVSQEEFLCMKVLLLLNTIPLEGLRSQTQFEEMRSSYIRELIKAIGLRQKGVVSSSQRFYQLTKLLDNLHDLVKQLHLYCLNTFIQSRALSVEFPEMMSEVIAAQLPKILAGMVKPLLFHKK
Outline: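 PR-UAS-bla HEK293T cells in medium with 2% charcoal-stripped FBS were dosed after 6 h plating and incubated 16 h at 37C. LiveBLAzer FRET substrate was added for 2 h at room temperature. Cleaved/uncleaved substrate ratio fitted against DMSO; CellTiter-Glo viability run in the same wells.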

PGR (gene 5241) [15] = molecular target: PGR (gene 5241) (UniProt P06401); assay: TOX21_PR_BLA_Followup_Antagonist_ratio: Tox21 HEK293 Progesterone Receptor (PR) Antagonism Beta-lactamase Follow-Up Assay, Ratio (AID 2283934)
Outline: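 PR-UAS-bla HEK293T cells, 3,000/well in 2% charcoal-stripped FBS, given compound plus 1nM R5020 agonist for 16 hr at 37C. Beta-lactamase FRET substrate 2 hours, ratio cleaved/uncleaved fluorescence; viability by CellTiter-Glo in same wells.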

[16] = TOX21_PR_BLA_Followup_Agonist_viability: Viability Assessment in the Tox21 HEK293 Progesterone Receptor (PR) Agonism Beta-lactamase Follow-Up Assay (AID 2283935);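 further: signal loss means lower viability so actives are cytotoxic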
Outline: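 PR-UAS-bla HEK293T cells in 2% charcoal-stripped FBS medium, plated 6 hr before compound addition, exposed 16 hr at 37C. Viability read by CellTiter-Glo ATP luminescence after 30 min at room temperature, in the same wells as the beta-lactamase readout.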

[17] = TOX21_PR_BLA_Followup_Antagonist_viability: Viability Assessment in the Tox21 HEK293 Progesterone Receptor (PR) Antagonism Beta-lactamase Follow-Up Assay (AID 2283936);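 further: hits lower the luminescence signal meaning cytotoxicity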
Outline: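 PR-UAS-bla HEK293T cells (3,000/well, 2% charcoal-stripped FBS) given compound plus R5020 agonist, 16 h at 37C. CellTiter-Glo added after bla read, 30 min at room temperature; luminescence loss indicates cytotoxicity.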

PGR (gene 5241) [18] = molecular target: PGR (gene 5241) (UniProt P06401); assay: TOX21_PR_LUC_Followup_Agonist: Tox21 HEK293 Progesterone Receptor (PR) Agonism Luciferase Follow-Up Assay (AID 2283937; active means hit-call score of the fitted dose curve at least 0.9, where 1 is the maximum; inactive means score below 0.9)
Outline: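 HEK293-PR-A-luc cells, conditioned 5 days in 10% charcoal-stripped FBS medium, seeded 3,000/well for 5 h, then compound-treated 16 h at 37C. ONE-Glo luminescence read after 30 min at room temperature; gain of signal versus DMSO.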

PGR (gene 5241) [19] = molecular target: PGR (gene 5241) (UniProt P06401); assay: TOX21_PR_LUC_Followup_Antagonist: Tox21 HEK293 Progesterone Receptor (PR) Antagonism Luciferase Follow-Up Assay (AID 2283938);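 further: curve fitted upward as signal gain over DMSO baseline despite antagonist label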
Outline: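 Luciferase reporter in HEK293-PR-A-luc cells: 16 h compound treatment at 37C, ONE-Glo luminescence detection, DMSO as negative control and baseline.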

[20] = TOX21_PR_LUC_Followup_Antagonist_viability: Viability Assessment in the Tox21 HEK293 Progesterone Receptor (PR) Antagonism Luciferase Follow-Up Assay (AID 2283940)
Outline: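 HEK293-PR-A-luc cells kept in charcoal-stripped FBS medium were plated 5 h before compound addition, then exposed 16 h at 37C; viability read as cellular ATP by luciferase luminescence, loss of signal indicating cytotoxicity.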

[21] = TOX21_PR_LUC_Followup_Agonist_viability: Viability Assessment in the Tox21 HEK293 Progesterone Receptor (PR) Agonism Luciferase Follow-Up Assay (AID 2283941);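 further: loss of signal means cytotoxicity so actives lower viability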
Outline: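 HEK293-PR-A-luc cells, kept in 10% charcoal-stripped FBS medium, were treated with compounds for 16 h at 37C. Viability read as cellular ATP by luciferase-coupled luminescence; loss of signal indicates cytotoxicity.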

Measured: AC50

CC(C)=CCC1=C(O)c2ccccc2C(=O)C1=O
inactive: [1] | [3] | [5] | [7] | [9] | THRA (gene 7067) | THRB (gene 7068) [10] | [11] | [13]
active: [2] 1.36 µM | [4] 1.27 µM | [6] 1.74 µM | [8] 2.71 µM | THRB (gene 7068) [12] 31.3 µM

CC1(C)S[C@@H]2[C@H](NC(=O)C(C(=O)O)c3ccccc3)C(=O)N2[C@H]1C(=O)O (some centres undefined)
inactive: [1] | [2] | [3] | [4] | [5] | [6] | [7] | [8]

NC(=O)n1c(O)c(C(=O)c2cccs2)c2cc(Cl)ccc21
active: [2] 26.9 µM | [4] 20.4 µM | [6] 34.4 µM | PGR (gene 5241) [19] 17.3 µM
not listed: [9] | THRA (gene 7067) | THRB (gene 7068) [10] | [11] | THRB (gene 7068) [12] | [13]
inactive: all other assays above

CCCCCCCCCCn1cc[n+](CCCCCCCCCC)c1C
active: [1] 44.2 µM | [2] 18.7 µM | [3] 46.1 µM | [4] 20.1 µM | [5] 57.5 µM | [6] 74.1 µM | [7] 75.2 µM | [8] 73.6 µM

C=C1CC[C@H](O)C/C1=C/C=C1\CCC[C@]2(C)[C@@H]([C@H](C)CCCC(C)(C)O)CC[C@@H]12
active: [1] 12.8 µM | [2] 19.2 µM | [3] 13.7 µM | [4] 27.6 µM | [5] 12.8 µM | [6] 23.2 µM | [7] 13.1 µM | [8] 18.6 µM
